Screens as filed in PubChem BioAssay.
The list is not random: actives were taken first. Their share in the collection is about 0.69%.
DTT redox prof: compounds producing H2O2 with reducing agent – biochemical, NIH compound library profiling, artefact control for MLSCN library redox annotation, primary screen. DTT-dependent redox cycling H2O2, phenol red/HRP absorbance; 100% = 100 µM peroxide control, 0% = buffer. activation, % at 10 µM. actives 0.03% (n = 200,000). AID 878;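 active = activation of at least 50% relative to the plate's high and low controls in the primary single-dose screen; inactive = activation below 50%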;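 note: compound incubated with DTT at 0.8 mM final as the reducing agent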
p97 ATPase inh: blocks human p97 ATPase activity | P55072 | recombinant p97 ATPase, Kinase-Glo ATP luminescence, 3 h | inhibition, % at 8 µM | actives 0.42% (n = 220,000) | AID 1481; in the data active = inhibition above about 15%;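 note: 0% = DMSO vehicle and 100% = wells lacking enzyme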
PERK inhibitor: human PERK inhibition, primary cell-based screen; AID 1416; inhibition, % at 5.6 µM; Q9NZJ5; CHO PERK-DD fusion, SEAP luminescence translation reporter; actives 0.17% (n = 220,000);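 active = inhibition above the mean inhibition of all tested compounds plus 3 SD, set separately per screening campaign, cut at about 2.9% in these data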;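 note: PERK kinase domain activated by AP20187 dimerizer at 100 nM; 0% = DMSO with dimerizer and 100% = rapamycin at 8.4 µM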
SUMO HTRF inh: inhibitors of human SUMOylation (UBC9); actives 0.36% (n = 290,000); HTRF SUMOylation assay, SAE1/SAE2 + UBC9, in vitro; inhibition, % at 35 µM; in the data active = inhibition above about 50%, passing the limit was not always enough
Target sequence (P63279 whole entry, looked up): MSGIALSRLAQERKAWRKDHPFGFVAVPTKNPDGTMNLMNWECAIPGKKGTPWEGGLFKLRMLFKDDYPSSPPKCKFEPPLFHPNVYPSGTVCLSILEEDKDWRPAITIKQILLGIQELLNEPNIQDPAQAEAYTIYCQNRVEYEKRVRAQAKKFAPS
DTT redox conf: redox cycling H2O2 generation, confirmed. shares compounds with DTT redox prof. DTT-dependent redox cycling H2O2, phenol red-HRP absorbance. EC50, µM. actives 40% (n = 60). AID 1234;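 active = EC50 under a set limit for hydrogen peroxide production with the reducing agent DTT present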
* = called active by the depositor; x = no result shown.

SMILES | DTT redox prof | p97 ATPase inh | PERK inhibitor | SUMO HTRF inh | others
CC(C)Oc1ccc(C2(C#N)CC[N+](C)(C)CC2)cc1 | 0 | 5 | 1 | 9
COc1ccc(N2C(=O)NC(=O)/C(=C/c3ccc([N+](=O)[O-])s3)C2=O)cc1 | x | 10 | 0 | 51*
CN1C[C@H](CO)C=C2c3cccc4[nH]cc(c34)C[C@H]21 | 0 | 2 | 0 | 65*
CC(C)[C@H]1C(=O)N2CCC[C@H]2[C@]2(O)O[C@](NC(=O)[C@@H]3C=C4c5cccc6[nH]cc(c56)C[C@H]4N(C)C3)(C(C)C)C(=O)N12 | 0 | 1 | 0 | 64
CC[C@@]1(O)C(=O)OCc2c1cc1n(c2=O)Cc2cc3ccccc3nc2-1 | x | 3 | 6.0* | 49
COc1ccc(C(=O)N2CCCC2=O)cc1 | 0 | 6 | 3.0* | 5
Nc1c(C(=O)NCc2ccco2)c2nc3ccccc3nc2n1Cc1ccccc1 | 1 | 3 | 0 | 101*
CC(C)OCCCNC(=O)c1c(N)n(CC2CCCO2)c2nc3ccccc3nc12 (stereo unspecified) | 2 | -7 | -1 | 98*
COC(=O)C(O)(c1cn(C)c2ccccc12)C(F)(F)F (stereo unspecified) | -4 | -2 | 2 | 15
CCCCOCCCn1c(N)c(C(=O)OCCOC)c2nc3ccccc3nc21 | -3 | -7 | 0 | 18
Cn1c(O)c(C=NCCN2CCNCC2)c(=O)[nH]c1=O | x | 7 | 2 | 0
CN(C)C(CNC(=O)Cc1ccc(Br)cc1)c1ccccc1 (stereo unspecified) | x | x | x | 10
CN1C(=O)C(=Cc2ccc(SC3CCCCC3)o2)C(=O)N(C)C1=O | 0 | 2 | 3.0* | 12
CN1C(=O)C(=Cc2ccc(N3CCCCC3)o2)C(=O)N(C)C1=S | -4 | 3 | 1 | 11
O=C1NC(=S)NC(=O)C1=Cc1ccc2c(c1)CCN2CCCCl | x | 18* | 1 | 45
CCC1(OC(=O)CN)C(=O)OCc2c1cc1n(c2=O)Cc2cc3ccccc3nc2-1 (stereo unspecified) | x | 1 | 4.9* | 57*
CCCNC(=O)c1c(N)n(CC2CCCO2)c2nc3ccccc3nc12 (stereo unspecified) | 2 | 3 | -1 | 102*
O=C(c1cccn2c(=O)c3cc(Br)ccc3nc12)N1CCC2(CC1)OCCO2 | 0 | 3 | 0 | 50
O=C1C2CCN(CC2)C1Cc1ccc(OCc2ccccc2)cc1 (stereo unspecified) | -1 | 1 | 1 | 8
CCOc1ccc(-n2c(-c3cccs3)nc3ccccc3c2=O)cc1 | 0 | 2 | 2 | 17
O=C(O)[C@H]1C[C@@H]1[C@H](NP(=O)(c1ccccc1)c1ccccc1)c1ccccc1 | -1 | -1 | 2 | -28
CN1CCC2(CC1)C(C#N)=C(N)NC(S)=C2C#N | -2 | 0 | 0 | 57*
CCOC(=O)c1c(N)n(Cc2ccco2)c2nc3ccccc3nc12 | 2 | 7 | -1 | 39
Cc1ccc(NC(=O)c2cn(CCC#N)nc2-c2ccc3c(c2)OCCO3)c([N+](=O)[O-])c1 | 0 | 0 | 1 | 7
NC(=S)c1cn(C2OC(CO)C(O)C2O)c2ncnc(N)c12 (stereo unspecified) | x | 3 | 3.1* | 13
SMILES | DTT redox prof | p97 ATPase inh | PERK inhibitor | SUMO HTRF inh | others
Nc1c2c(nc3ccccc13)CCN(Cc1ccccc1)C2 | x | x | x | 26
O=C1NC(=O)N(Cc2ccc(F)cc2)C(=O)/C1=C\c1ccc([N+](=O)[O-])s1 | x | 12 | -1 | 63*
CC(C)CCOC(=O)c1c(N)n(CC2CCCO2)c2nc3ccccc3nc12 (stereo unspecified) | 0 | 3 | 0 | 48
CNC(=O)OCCc1n(C)cc[n+]1C | 0 | 1 | 1 | 4
Nc1c(C(=O)NCc2ccco2)c2nc3ccccc3nc2n1Cc1ccc(F)cc1 | -2 | 5 | 0 | 100*
Cc1cccnc1NC1=NCC(C)S1 (stereo unspecified) | 71* | 4 | 1 | 7 | DTT redox conf=>50
O=c1nc(/C=C/c2ccc(Cl)cc2Cl)cc(C(F)(F)F)[nH]1 | x | x | x | 10
Cc1ccc(Cn2cc(C=O)c(-c3ccc(C)cc3)n2)cc1 | 0 | 1 | 0 | -17
COc1ccc(C(=O)N2CCC3(CC2)OCCO3)cc1 | x | x | x | 24
Cc1ccsc1C(=O)C1CCCN(Cc2ccc(-n3cccn3)cc2)C1 (stereo unspecified) | 0 | -2 | 0 | 65*
C=CCN1C(=O)/C(=C/c2cccs2)C(=O)NC1=S | 0 | 3 | 0 | -3
CCCCn1c(N)c(C(=O)OCCOC)c2nc3ccccc3nc21 | x | -2 | -2 | 67*
c1ccc(-c2ccc(-c3n(-c4ccccn4)c4ccccc4[n+]3-c3ccccn3)cc2)cc1 | 0 | 4 | 0 | 18
C/C(=N\NC(=O)c1ccccc1)c1c(O)n(Cc2ccccc2)c(=O)[nH]c1=O | x | 1 | 0 | -9
Cc1ccc(C(=O)COC(=O)Cc2ccccc2)cc1 | x | x | x | 12
CC12CC[C@H]3[C@@H](CCC4(O)C[C@H](O)CCC34/C=N/NC(=O)c3ccccc3O)C1(O)CCC2C1=CC(=O)OC1 (stereo partly specified) | x | 10 | 3.1* | 12
C/C(=N\Nc1cccc2ccccc12)c1c(O)n(Cc2ccccc2)c(=O)[nH]c1=O | 0 | 4 | 0 | 52*
CC12CC[C@H]3[C@@H](CCC4(O)C[C@H](O)CCC34/C=N/NC(=O)c3ccccc3F)C1(O)CCC2C1=CC(=O)OC1 (stereo partly specified) | x | 6 | 1 | -7
Cc1ccc(S(=O)(=O)N(C)C)cc1NC(=O)C(C)[N+]12CCN(CC1)CC2 (stereo unspecified) | -1 | 0 | 0 | 6
O=C(c1cccn2c(=O)c3ccc(Cl)cc3nc12)N1CCC2(CC1)OCCO2 | 3 | 1 | 0 | 58*
O=C1NC(=O)N(Cc2ccco2)C(=O)/C1=C/c1ccc(-c2cccc([N+](=O)[O-])c2)o1 | 0 | 15* | 1 | x
CCn1nc(-c2cccs2)nc2c(=O)n(C)c(=O)nc1-2 | x | x | x | 101*
O=C1NC2NC(=O)N([N+](=O)[O-])C2N1 (stereo unspecified) | x | -6 | 1 | 25
Nc1cc2nc3ccccc3nc2cc1N | x | 6 | 0 | 81*
O=C1NC(=S)N(Cc2ccco2)C(=O)/C1=C\c1cccs1 | -1 | 41* | 1 | 94*
CCCCn1c(NS(=O)(=O)c2ccc(C)cc2)c(C(=O)OCC)c2nc3ccccc3nc21 | 0 | 0 | 0 | 99*
Cc1nc2c(c(=O)[nH]1)C(c1ccccc1Cl)c1c(c3ccccc3oc1=O)O2 (stereo unspecified) | x | 6 | 1 | 1
CC12CC[C@H]3[C@@H](CCC4(O)C[C@H](O)CCC34/C=N/NC(=O)c3ccc(O)cc3)C1(O)CCC2C1=CC(=O)OC1 (stereo partly specified) | x | 6 | 2.9* | 1
